# From PubChem BioAssay
# Activity calls are given as the source filed them. Unless noted, the rule behind the calls is not given here.
# How the values were obtained:
# [1] = anti-His antibody binders, primary screen, artefact control for SMM control protein annotation, biochemical, small-molecule microarray, 635 nm fluorescence (AID 1128); details: anti-His Alexa647 antibody binding, higher = more signal;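 note: score merges feature fluorescence with signal-to-noise for each printed compound spot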
# [2] = test system: Human papillomavirus type 1a E7 protein (residues 1-88); experiment: HPV1a E7 small-molecule binders, primary screen, biochemical, small-molecule microarray, residues 1-88, 635 nm (AID 1129); details: small-molecule microarray binding, fluorescence 635 nm; higher = more signal
# [3] = biological target: Focal adhesion kinase 1 (Homo sapiens) (UniProt Q05397); experiment: small-molecule microarray binders of FAK, primary screen, biochemical, 635/667 nm fluorescence, BSA, DTT (AID 1130); details: PTK2 binding, 635 nm fluorescence, higher = more signal;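 note: composite of spot emission at 667 nm and signal to noise over triplicate slides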
# [4] = test system: Fibrinogen (Alexa647-labelled); experiment: fibrinogen binders on compound microarrays, profiling panel, artefact control for SMM control-protein annotation, biochemical, small-molecule microarray, 635/667 nm fluorescence (AID 1131); details: fibrinogen-A647 binding fluorescence, higher = more signal;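 note: z-score merges 667 nm fluorescence with per-spot signal-to-noise over triplicate slides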
# [5] = biological target: Follistatin (Homo sapiens) (UniProt P19883); experiment: follistatin binders on small-molecule microarrays, primary screen, biochemical, small-molecule microarray, 635/667 nm fluorescence (AID 1132); details: FST binding, 635 nm fluorescence, higher = more signal
# [6] = biological target: Fibroblast growth factor 2 (Homo sapiens) (UniProt P09038); experiment: FGF2 binders on small-molecule microarrays, primary screen, biochemical, small-molecule microarray, 635/667 nm fluorescence (AID 1133); details: small-molecule microarray binding, FGF2, fluorescence 635/667; higher = more signal
# [7] = mitochondrial membrane potential change in A549 cells, profiling panel, cell-based, JC-1 fluorescence, basal, 24 h, 100 nL (AID 1138); details: higher = more signal;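 note: A549 lung adenocarcinoma cells under basal conditions with no added stimulus; test concentration not given here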
# Lefty1 = Lefty1 binders on small-molecule microarrays, primary screen, biochemical, small-molecule microarray, 635/667 nm fluorescence (AID 1139); details: small-molecule microarray binding, fluorescence 635/667; higher = more signal
# [8] = test system: wheat germ agglutinin (Triticum aestivum), Alexa647-labelled; experiment: wheat germ agglutinin binders on compound microarrays, profiling panel, artefact control for SMM control-protein annotation, biochemical, small-molecule microarray, 635/667 nm fluorescence (AID 1140); details: WGA-A647 binding, 635 nm fluorescence, higher = more signal;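 note: score merges 667 nm feature emission with signal to noise over triplicate slides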
# [9] = biological target: Luciferin 4-monooxygenase (Photinus pyralis) (UniProt P08659); experiment: firefly luciferase enzyme inhibitors, primary screen, biochemical, luminescence, purified enzyme, 2006 set (AID 1141); details: SteadyGlo luminescence, 30 min, higher = more signal, called active from +8 up or from −8 down;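 note: cell-free assay with purified firefly luciferase at 100 ng per well in PBS; test concentration not given here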
# [10] = test system: Wnt5a (protein binding on small-molecule microarray); experiment: Wnt5a binders on small-molecule microarray, primary screen, biophysical, 635/667 nm fluorescence (AID 1142); details: 635 nm fluorescence, higher = more signal;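 note: fluorescence read at 667 nm with signal to noise per printed feature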
# [11] = cell viability in Huh7 cells, primary screen, cytotoxicity control for HCV replication inhibitor project, CellTiter-Glo luminescence, basal, 48 h (AID 1143); details: Huh7 HCV replicon, higher = more signal, called active from +8 up or from −8 down;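 note: Huh7 hepatoma cells carrying a hepatitis C replication reporter with no stimulus; test concentration not given here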
# [12] = P. aeruginosa biofilm formation inhibitors, primary screen, PAO1 strain, BacTiter-Glo luminescence, LB-PBS (AID 1144); details: 12 h, higher = more signal
# [13] = CREB reporter modulators without forskolin, primary screen, cell-based, PC12, CRE-LacZ reporter, unstimulated (AID 1145); details: no forskolin, luminescence, 4.5 h, higher = more signal, called active from +8 up or from −8 down
# [14] = CREB reporter modulators under forskolin, primary screen, cell-based, PC12, CRE-LacZ reporter, forskolin-stimulated (AID 1146); details: luminescence, 4.5 h, higher = more signal, called active from +8 up or from −8 down;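 note: PC12 cells with 6xCRE LacZ reporter stimulated by forskolin 10 µM; beta-galactosidase reporter signal reflecting CREB driven transcription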
# [15] = biological target: Streptavidin (Streptomyces avidinii) (UniProt P22629); experiment: streptavidin binders on small-molecule microarray, primary screen, artefact control for SMM compound annotation, biophysical, 635/667 nm fluorescence (AID 1147); details: streptavidin binding, higher = more signal;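 note: signal reflects streptavidin binding to arrayed compounds as a control protein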
# [16] = small-molecule binders of probe aInhba, primary screen, biochemical, small-molecule microarray, 635/667 nm fluorescence (AID 1148); details: higher = more signal;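 note: score merges 667nm spot fluorescence with signal-to-noise for antibody binding to printed compounds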
# Torsin-1A (Homo sapiens) [17] = biological target: Torsin-1A (Homo sapiens) (UniProt O14656); experiment: torsin A binders from cell lysate, primary screen, small-molecule microarray, wild-type, 635/667 nm (AID 1149); details: COS7 hTOR1A-WT lysate, 635 nm fluorescence, higher = more signal
# Torsin-1A (Homo sapiens) [18] = biological target: Torsin-1A (Homo sapiens) (UniProt O14656); experiment: small-molecule binders of mutant TOR1A in lysate, primary screen, cell lysate, small-molecule microarray, COS7 lysate, 635/667 nm fluorescence (AID 1150); details: COS7 hTOR1A mutant lysate, 635 nm fluorescence, higher = more signal;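 note: score pools 667 nm emission and signal to noise measuring lysate protein binding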
# [19] = test system: Sonic hedgehog protein (Shh); experiment: small-molecule binders of Shh protein, primary screen, biochemical, small-molecule microarray, 635/667 nm fluorescence (AID 1151); details: small-molecule microarray binding, 635 nm fluorescence; higher = more signal;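 note: Shh protein binding to compounds spotted on small-molecule microarray slides; score combines spot fluorescence intensity with signal-to-noise across triplicate slides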
# Sequence of Streptavidin (Streptomyces avidinii) (P22629 whole entry, looked up): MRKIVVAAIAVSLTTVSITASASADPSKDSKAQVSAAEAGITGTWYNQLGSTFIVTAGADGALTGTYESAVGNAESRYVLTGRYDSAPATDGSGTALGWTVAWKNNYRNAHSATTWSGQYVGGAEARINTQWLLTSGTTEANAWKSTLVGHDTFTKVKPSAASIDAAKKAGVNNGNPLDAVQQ
# Sequence of Luciferin 4-monooxygenase (Photinus pyralis) (P08659 whole entry, looked up): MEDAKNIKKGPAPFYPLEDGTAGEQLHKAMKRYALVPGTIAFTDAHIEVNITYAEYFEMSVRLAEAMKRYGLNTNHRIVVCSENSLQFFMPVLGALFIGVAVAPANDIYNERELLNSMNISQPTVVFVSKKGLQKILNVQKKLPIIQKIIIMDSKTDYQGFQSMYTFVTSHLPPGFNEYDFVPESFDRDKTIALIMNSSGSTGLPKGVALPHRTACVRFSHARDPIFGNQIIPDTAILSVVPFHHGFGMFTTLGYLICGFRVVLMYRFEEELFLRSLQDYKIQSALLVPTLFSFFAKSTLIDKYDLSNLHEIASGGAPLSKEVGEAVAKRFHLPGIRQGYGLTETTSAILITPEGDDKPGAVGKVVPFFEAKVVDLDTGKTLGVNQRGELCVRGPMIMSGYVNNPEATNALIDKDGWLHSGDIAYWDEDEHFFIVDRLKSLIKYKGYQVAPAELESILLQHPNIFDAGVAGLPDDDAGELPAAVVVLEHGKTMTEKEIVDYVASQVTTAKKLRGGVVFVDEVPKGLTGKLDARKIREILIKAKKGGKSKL
# Sequence of Torsin-1A (Homo sapiens) (O14656 whole entry, looked up): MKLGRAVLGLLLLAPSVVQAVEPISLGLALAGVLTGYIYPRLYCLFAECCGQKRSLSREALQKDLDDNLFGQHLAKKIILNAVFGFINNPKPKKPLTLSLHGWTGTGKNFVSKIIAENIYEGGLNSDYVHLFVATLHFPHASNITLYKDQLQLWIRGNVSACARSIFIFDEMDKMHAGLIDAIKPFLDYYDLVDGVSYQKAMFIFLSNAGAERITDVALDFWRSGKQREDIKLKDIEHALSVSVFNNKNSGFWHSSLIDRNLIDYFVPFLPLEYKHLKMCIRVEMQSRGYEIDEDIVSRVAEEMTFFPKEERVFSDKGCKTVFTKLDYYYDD
# Sequence of Focal adhesion kinase 1 (Homo sapiens) (Q05397 whole entry, looked up): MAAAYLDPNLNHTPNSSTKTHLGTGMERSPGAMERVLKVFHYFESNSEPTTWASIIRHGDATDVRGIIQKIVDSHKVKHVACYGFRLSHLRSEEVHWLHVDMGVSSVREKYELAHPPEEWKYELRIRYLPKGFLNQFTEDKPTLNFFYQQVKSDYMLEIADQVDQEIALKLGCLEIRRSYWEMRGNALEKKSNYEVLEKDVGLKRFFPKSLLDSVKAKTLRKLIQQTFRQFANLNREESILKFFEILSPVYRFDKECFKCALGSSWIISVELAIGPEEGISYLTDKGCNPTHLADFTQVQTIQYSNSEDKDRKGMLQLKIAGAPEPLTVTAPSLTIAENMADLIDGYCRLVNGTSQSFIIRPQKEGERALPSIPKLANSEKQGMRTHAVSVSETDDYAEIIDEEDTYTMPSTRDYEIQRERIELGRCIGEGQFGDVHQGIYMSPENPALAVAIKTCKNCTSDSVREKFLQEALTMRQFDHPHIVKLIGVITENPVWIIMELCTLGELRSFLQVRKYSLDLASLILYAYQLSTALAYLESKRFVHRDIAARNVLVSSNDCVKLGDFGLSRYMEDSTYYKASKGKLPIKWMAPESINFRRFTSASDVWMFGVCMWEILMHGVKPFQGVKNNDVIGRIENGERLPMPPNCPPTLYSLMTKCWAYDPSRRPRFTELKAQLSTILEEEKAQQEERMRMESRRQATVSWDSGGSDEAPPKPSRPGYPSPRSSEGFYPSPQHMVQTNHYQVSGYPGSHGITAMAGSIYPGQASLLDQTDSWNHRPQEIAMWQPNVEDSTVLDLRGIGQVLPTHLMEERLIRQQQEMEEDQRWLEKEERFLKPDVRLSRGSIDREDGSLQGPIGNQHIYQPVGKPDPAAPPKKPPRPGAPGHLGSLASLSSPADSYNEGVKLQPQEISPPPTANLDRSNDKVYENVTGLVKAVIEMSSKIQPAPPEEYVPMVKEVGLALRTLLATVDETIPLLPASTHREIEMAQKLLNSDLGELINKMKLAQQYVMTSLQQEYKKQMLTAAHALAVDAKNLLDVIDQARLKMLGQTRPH
# Sequence of Fibroblast growth factor 2 (Homo sapiens) (P09038 whole entry, looked up): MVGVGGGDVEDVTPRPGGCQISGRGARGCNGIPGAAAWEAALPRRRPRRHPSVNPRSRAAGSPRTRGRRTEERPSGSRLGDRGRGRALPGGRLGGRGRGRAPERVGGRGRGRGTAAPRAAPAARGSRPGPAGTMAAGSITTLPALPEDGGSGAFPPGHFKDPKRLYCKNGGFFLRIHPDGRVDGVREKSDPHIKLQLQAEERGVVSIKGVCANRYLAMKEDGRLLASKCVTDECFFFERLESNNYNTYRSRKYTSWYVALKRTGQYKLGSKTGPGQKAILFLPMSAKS
# Sequence of Follistatin (Homo sapiens) (P19883 whole entry, looked up): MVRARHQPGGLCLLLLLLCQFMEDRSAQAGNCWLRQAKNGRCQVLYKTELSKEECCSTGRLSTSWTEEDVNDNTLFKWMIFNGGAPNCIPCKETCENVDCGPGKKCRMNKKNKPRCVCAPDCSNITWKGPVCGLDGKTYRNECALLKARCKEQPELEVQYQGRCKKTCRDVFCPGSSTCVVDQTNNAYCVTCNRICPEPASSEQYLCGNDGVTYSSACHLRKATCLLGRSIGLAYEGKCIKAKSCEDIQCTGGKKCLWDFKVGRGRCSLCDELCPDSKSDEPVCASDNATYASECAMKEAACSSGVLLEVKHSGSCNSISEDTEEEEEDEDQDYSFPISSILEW
SMILES,composite z-score [1],composite z-score [2],composite z-score [3],composite z-score [4],composite z-score [5],composite z-score [6],z-score [7],composite z-score (Lefty1),composite z-score [8],z-score [9],composite z-score [10],z-score [11],z-score [12],z-score [13],z-score [14],composite z-score [15],composite z-score [16],composite z-score (Torsin-1A (Homo sapiens) [17]),composite z-score (Torsin-1A (Homo sapiens) [18]),composite z-score [19]
CC(C)C[C@@H]1NC(=O)[C@@H]2C[C@H](C(=O)NCc3ccc(F)cc3)[C@H](c3ccc(O)cc3)N2C1=O,2.13,0.0885,0.317,0.248,1.34,1.91,0.634,0.689,-0.299,-0.0763 (inactive),0.187,-0.393 (inactive),-0.0526 (inactive),-0.26 (inactive),-0.101 (inactive),-0.419,-0.118,0.483,0.44,1.46
CCCCC(CC)C(O)C1C=CC2C(=O)NC(=O)C2N1Nc1ccccn1 (stereo not given),2.27,1.17,0.178,1,0.962,-0.539,0.933,0.21,1.21,-1.55 (inactive),-0.129,0.683 (inactive),-1.03 (inactive),-0.322 (inactive),-0.634 (inactive),0.91,-0.0405,0.312,0.624,-0.0493
C=C(CCCC)/C(=C/C[C@@H](OC(=O)c1ccncc1)c1ccccc1OCCO)c1cc(C(=O)OC)ccc1OC,2.82,1.22,1.38,0.979,0.549,0.213,3.24,0.444,1,-1.76 (inactive),0.106,-2.02 (inactive),0.0648 (inactive),15.6 (active),0.383 (inactive),-0.36,-0.0047,0.622,1.1,1.4
CN(C)CCCN1C(=O)[C@@]2(Cc3ccccc31)c1ccccc1C(=O)N(Cc1ccccc1)[C@H]2c1ccc(CO)cc1,-0.201,-0.153,-0.0553,0.385,0.375,0.144,-0.548,0.122,0.111,1.09 (inactive),-0.173,-5.06 (inactive),-1.74 (inactive),-0.491 (inactive),-0.665 (inactive),-0.394,-0.128,-0.158,-0.105,0.463
NC(=O)[C@H]1[C@@H]2C(=O)O[C@@H](c3ccccc3)[C@@H](c3ccccc3)N2[C@@H](c2ccc(O)cc2)[C@]12C(=O)Nc1ccc(C#CC3(O)CCCCCC3)cc12,1.55,1.23,0.505,0.946,1.24,1.58,-1.43,0.889,0.949,0.268 (inactive),0.0428,-4.82 (inactive),-0.947 (inactive),0.272 (inactive),1.09 (inactive),0.387,0.0074,0.375,1.37,1.46
